High-throughput results from PubChem.
An excerpt weighted towards active compounds, which were near 2.6% of everything screened.
IDE act: IDE (human) activation, cell-based; activation, % at 5.96 µM; actives 0.073% (n = 340,000); P14735; AID 493087; HEK cells, FAbeta-B cleavage, fluorescence polarization; 0% vehicle, 100% cell-free pure enzyme wells;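 active = activation above the mean of all tested compounds plus 3 SD, set per screening campaign, cut at about 17% in these data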
Target sequence (P14735 whole entry, looked up): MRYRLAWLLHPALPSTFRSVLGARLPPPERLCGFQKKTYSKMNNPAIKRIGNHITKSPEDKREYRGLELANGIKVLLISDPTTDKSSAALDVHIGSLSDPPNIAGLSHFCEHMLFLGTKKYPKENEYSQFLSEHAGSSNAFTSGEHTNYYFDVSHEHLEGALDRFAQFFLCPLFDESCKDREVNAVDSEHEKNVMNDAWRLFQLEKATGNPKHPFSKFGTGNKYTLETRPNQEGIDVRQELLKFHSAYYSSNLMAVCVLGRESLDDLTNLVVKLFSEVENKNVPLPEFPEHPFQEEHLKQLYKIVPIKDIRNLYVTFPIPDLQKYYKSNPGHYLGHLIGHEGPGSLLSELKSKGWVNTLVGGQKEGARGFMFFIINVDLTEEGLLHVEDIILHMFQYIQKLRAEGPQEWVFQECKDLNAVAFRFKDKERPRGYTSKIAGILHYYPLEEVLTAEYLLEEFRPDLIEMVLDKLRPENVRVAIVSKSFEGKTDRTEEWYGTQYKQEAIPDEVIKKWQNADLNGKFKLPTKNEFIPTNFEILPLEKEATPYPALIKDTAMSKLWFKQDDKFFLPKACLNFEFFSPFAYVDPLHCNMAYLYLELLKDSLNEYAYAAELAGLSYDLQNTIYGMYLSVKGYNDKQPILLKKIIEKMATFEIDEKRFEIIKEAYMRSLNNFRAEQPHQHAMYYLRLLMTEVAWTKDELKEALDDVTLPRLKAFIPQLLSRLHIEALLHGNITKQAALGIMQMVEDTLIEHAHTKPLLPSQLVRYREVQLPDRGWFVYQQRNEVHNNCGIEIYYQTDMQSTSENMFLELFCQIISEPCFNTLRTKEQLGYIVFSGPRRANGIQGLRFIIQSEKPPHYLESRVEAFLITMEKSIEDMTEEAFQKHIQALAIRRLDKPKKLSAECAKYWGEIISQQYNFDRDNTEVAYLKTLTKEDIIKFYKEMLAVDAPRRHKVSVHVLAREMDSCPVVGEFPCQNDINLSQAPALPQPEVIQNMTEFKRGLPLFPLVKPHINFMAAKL
TPT1 inh: inhibitors of Candida albicans tRNA 2'-phosphotransferase TPT1 | recombinant caTPT1, FP RNA substrate dephosphorylation | inhibition, % at 5 µM | actives 0.81% (n = 300,000);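 active = inhibition above the mean of all tested compounds plus 3 SD, set per screening campaign, cut at about 24% in these data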;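 note: plate controls were DMSO alone for no effect and ferristatin control at 100 nM for full effect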
Myeloid diff MLP: myeloid differentiation induction. ER-HoxA9 myeloid progenitors, lysozyme-GFP differentiation, flow cytometry. calls only at 10 µM. actives 1% (n = 360,000). AID 624256;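 active = normalized GFP-positive differentiation at or above the plate's own cutoff, the solvent-only control mean plus 3 SD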;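 note: cells exposed to compound for four days before flow analysis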
IDE inh: cellular human IDE inhibition | HEK cells, FAbetaB cleavage, fluorescence polarization | inhibition, % at 5.59 µM | actives 0.41% (n = 320,000) | AID 434962;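 active = percent inhibition above the average of all tested compounds plus 3 SD, set per screening campaign, cut at about 16% in these data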;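 note: IDE supplied by intact live HEK cells; FP after avidin binding of uncleaved biotin substrate so inhibition keeps polarization high; 0% = DMSO wells and 100% = 60 µM reference IDE inhibitor Ii1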
CRFBP-R2 block: CRF-BP/CRF-R2 complex antagonism; HEK293 CRF-R2/CRF-BP, CRF-induced calcium fluorescence; inhibition, % at 11.8 µM; actives 0.59% (n = 350,000);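 active = inhibition of the ligand-induced calcium signal above about 50% at the single tested concentration, limit read from the data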
CRFBP-R2 agonist: CRF-BP/CRF-R2 complex agonism; HEK293 CRF-R2/CRF-BP, calcium dye fluorescence (FLIPR); percent of saturating CRF peptide response; activation, % at 13.2 µM; actives 0.46% (n = 350,000);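 active = activation of at least 50%, plus an integration ratio under a set limit after plate pattern correction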;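 note: plate controls were neutral control wells without compound for no effect and CRF at EC100 for full effect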
The depositor's hits bear a star; i = inactive; ? = inconclusive; . = no result shown; + = active, no number.

SMILES	IDE act	TPT1 inh	Myeloid diff MLP	IDE inh	CRFBP-R2 block	CRFBP-R2 agonist
CC1CCN(S(=O)(=O)c2ccc(NC(=O)CN3CCCC(C)C3)cc2)CC1 (centres undefined)	5	-2	i	-3	-14	-1
NNC(=O)c1ccc(Cn2cc(Br)c(N)n2)cc1	2	-3	+	-3	-13	2
OCC[C@@H]1C[C@@H](O)[C@H](O)[C@]2(OCCCc3ccccc32)O1	7	2	i	3	3	-1
CCCCOc1ncnc2c1[nH]c1ccc(C)cc12	.	-6	i	38*	13	-1
COc1cccc(C(=O)OCC(=O)NCCC2=CCCCC2)c1	-2	.	i	1	103*	-6
CCOC(=O)c1cc2c(=Cc3ccc(N(C)C)cc3)c3ccccc3n2[n+]1C	-5	.	.	.	-32	-3
O=C(CCn1c(=O)sc2ccccc21)Nc1ccon1	-1	-3	i	2	-3	1
Cc1nc2c(C(=O)NCCc3ccccc3)c[nH]n2c(=O)c1Cl	6	-4	i	1	51*	-3
Cc1cc(C)cc(NCc2cc(=O)oc3cc(-c4ccccc4)c(O)cc23)c1	-2	-2	i	5	-21	3
CNc1ccc(Br)cc(C(=O)/C=C/c2cccc(Cl)c2Cl)c1=O	-5	.	i	.	-21	-1
O=S(=O)(Nc1ccccc1)c1cccc2nsnc12	-6	-1	i	1	8	1
CC1(C)CC(=O)C2=C(C1)OC(/N=C/N1CCCC1)=C(C#N)C2c1ccccc1 (centres undefined)	-1	1	i	4	103*	2
O=C(O)c1ccccc1C(=O)Nc1ccc(S(=O)(=O)NC2CCCCC2)cc1	1	-3	i	2	-19	-1
N#C/C(=C\Nc1ccc2cn[nH]c2c1)c1nc(-c2ccccc2)cs1	5	.	i	.	-3	-1
CCC(C)(C)C1CCc2nc3ccccc3c(C(=O)OC(C)C(=O)Nc3c(C)n(C)n(-c4ccccc4)c3=O)c2C1 (centres undefined)	4	-3	+	0	-44	0
CCc1nnc(NC(=O)CCNC(=O)c2ccco2)s1	3	1	i	-2	-4	2
O=C(CCN1CCN(Cc2ccccc2)CC1)NNC(=O)Nc1cccc([N+](=O)[O-])c1	4	.	i	.	-7	-1
O=C1CSC(c2nn(-c3ccccc3)cc2-c2cc3ccccc3oc2=O)N1Cc1ccco1 (centres undefined)	2	-3	i	1	84*	4
COc1ccc(N2CCN(S(=O)(=O)c3c(C)nc4sccn4c3=O)CC2)cc1	4	-2	i	-3	2	-3
CC(OC(=O)c1ccc(S(=O)(=O)NCc2ccco2)cc1)C(=O)Nc1ccc(Cl)cn1 (centres undefined)	2	-3	i	-3	-218	99*
O=c1cc(-c2ccc(F)cc2)oc2ccccc12	4	0	i	-2	99*	-1
CCC(c1nnnn1C1CCCC1)N1CCN(Cc2ccccc2)CC1 (centres undefined)	10	-1	i	1	103*	-1
CC(=O)Nc1ccc(C(=O)NCC2(N3CCCCC3)CCCCC2)cc1	-2	4	i	2	-10	1
CC(=O)Nc1ccc(Nc2nc(-c3cc4ccccc4oc3=O)cs2)cc1	3	.	i	.	0	-1
CCCCOc1ccc(S(=O)(=O)Nc2ccc(NC(C)=O)cc2)cc1	-4	-3	+	-2	-48	13
SMILES	IDE act	TPT1 inh	Myeloid diff MLP	IDE inh	CRFBP-R2 block	CRFBP-R2 agonist
Cc1ccc2c(c1)C1C=CCC1C(C(=O)O)N2 (centres undefined)	.	14	.	-2	.	.
Cc1[nH]n(-c2ccccc2)c(=O)c1C=Nc1cccc2cccnc12	-4	3	i	15	16	1
CC1(C)CC(=O)C=C(c2cccc(Cl)c2O)C1	-4	.	i	4	-2	-4
COc1cc2c(cc1OC)/C(=C/C(=O)c1cccc([N+](=O)[O-])c1)NCC2	-2	1	i	5	-2	-2
O=C1/C(=C/c2ccc(O)cc2)SC(=S)N1Cc1cccnc1	-19	19	i	22*	-51	107*
COc1cc(F)c(C2=CC(=O)C[C@H](c3ccc4c(c3)OCO4)C2)cc1F	-4	.	i	-3	2	2
OC(c1ccccc1)(c1nc(-c2ccc3c(c2)OCO3)cs1)C(F)(F)F (centres undefined)	.	.	i	.	.	.
Cc1ccc(NC(=O)CN2C(=O)S/C(=C\c3cccn3C)C2=O)cc1	-4	9	i	-1	12	-1
CC1CCc2c(C(=O)Nc3ccccn3)csc2C1 (centres undefined)	-7	-3	i	0	57*	-1
Cc1cnc(CNC(=O)C2CCC(=O)N(CCc3ccc(Cl)cc3)C2)cn1 (centres undefined)	-1	.	?	.	-13	1
CCC(=O)NC(=S)Nc1ccccc1OC	-1	-2	i	-2	16	2
CCOc1ccc(NC(=O)CCNS(=O)(=O)c2cccc3nonc23)cc1	-1	-3	i	-2	55*	1
COc1ccc(N2CCN(C3CCCN(Cc4ccc(F)cc4Cl)C3)CC2)cc1 (centres undefined)	1	-5	+	-1	-3	0
Cc1c(N)cc(S(=O)(=O)O)cc1NC(=O)c1cccc([N+](=O)[O-])c1	2	.	i	.	-1	5
Cn1c(=O)c2cc3c(nc2n(C)c1=O)CC(c1ccccc1)CC3=O (centres undefined)	9	-2	i	2	67*	-5
Cc1ccc(C)c(CSc2nnc(-c3cccs3)n2Cc2ccco2)c1	1	3	+	2	50*	0
COc1ccccc1C(=O)Nc1ccc2c(c1)nc1n2CCN(C2CCCCC2)C1	-2	7	+	-5	-2	-1
CCCCCCCC(=O)NNC(=O)c1c(O)c2ccccc2n(CC)c1=O	2	2	+	1	-5	13
COc1ccc(/C=C2/CCC(CN3CCOCC3)C2=O)cc1 (centres undefined)	-15	.	?	.	57*	12
CCOC(=O)c1cc(=O)cc(C(=O)OCC)o1	4	-3	i	3	50*	-2
O=C(COC(=O)CNC(=O)c1cccc([N+](=O)[O-])c1)NCc1ccco1	9	4	+	3	-11	-2
COc1ccc(NS(=O)(=O)c2cc(N/C(=N\S(=O)(=O)c3ccccc3)c3ccc(F)cc3)ccc2Cl)cc1	1	1	+	3	-10	0
Nc1cc2c(cc1N)-c1ccccc1C2	-5	.	+	.	12	-4
CCN(CC1CCCO1)C(=O)CCc1nnc(CCc2ccccc2)o1 (centres undefined)	.	.	i	.	-17	-1
Cc1nnc(SCc2nc3sc4c(c3c(=O)[nH]2)CCCC4)[nH]c1=O	1	21	i	2	-10	1
CC(C)(C)OC(=O)N(CC1CCNCC1)C(=O)c1[nH]c(C(F)(F)F)nc1-c1ccccc1	.	.	i	.	.	.
